Reference: PubChem BioAssay (NCI)
The panel holds about 83,000 compounds, 20% with a hit somewhere; the sample as a whole holds those more often.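 A percent growth of 40 corresponds to 60% growth inhibition; 0 means no net growth; -100 means all cells died. Active threshold: below 10.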 The source made the active and inactive calls.

test system: CCRF-CEM leukemia; test: NCI-60 one-dose screen, 48 h (100 = growth as untreated, 0 = no growth, -100 = all killed); details: 10 µM unless noted

SMILES	growth
COc1cc(-c2nnc(-c3nc(-c4cc(OC)c(OC)c(OC)c4)n4ccccc34)o2)ccc1N	43% (inactive)
COc1ccc(CNC(=O)c2c(C)n([O-])c3ccc(OC)cc3[n+]2=O)cc1	100% (inactive)
N#CC(C#N)C(C#N)C#N	105% (inactive)
CCCCCCCSc1ncnc2[nH]ncc12	76% (inactive)
CC(C)N(Cc1ccccc1)c1c(S)ssc1=S	-81.6% (active)
O=C(NCCNC(=O)Oc1cccc2ccccc12)Oc1cccc2ccccc12	65.2% (inactive)
COc1cnc2c(c1)C(=O)c1c-2n(CCCN2CCCC2)c(=O)c2cc(F)ccc12	0.937% (active)
CSc1nc(-c2ccc(O)cc2O)c2c(=O)[nH]c(Nc3ccc(S(=O)(=O)Nc4nc(C)cc(C)n4)cc3)nc2n1	103% (inactive)
c1ccc(COc2ccc(Nc3ncnc4c3cnn4-c3ccccc3)cc2)cc1	80.8% (inactive)
ICCC(c1ccccc1)(c1ccccc1)c1ccccc1	31.6% (inactive)
O=C(CSc1nnc(-c2cc(-c3ccccc3)nc3ccccc23)o1)c1ccc(Br)cc1	105% (inactive)
O=c1[nH]c(SCc2ccccc2)nc2nc(Nc3ccc(NC(=S)Nc4ccccc4)cc3)nc(-c3ccc(O)cc3O)c12	94.5% (inactive)
Cc1sc2nc3c4ccccc4c(NCCCN(C)C)nn3c(=O)c2c1C	-27.9% (active)
C[C@H](C(=O)N[C@@H](Cc1ccc(-c2ccccc2)cc1)C(=O)NC1CC(C)(C)NC(C)(C)C1)c1ccc(-c2ccccc2)c(F)c1	-20.9% (active)
Cc1csc(C#Cc2cncc(O)c2)n1	-8.24% (active)
CN[C@@H]1C(OC2[C@H](O[C@H]3[C@H](O)[C@@H](O)[C@H](N=C(N)N)[C@@H](O)[C@@H]3N=C(N)N)OC(C)[C@]2(O)CO)OC(CO)C(O)C1O (some centres undefined)	101% (inactive)
COCCOCCOCCOCCOc1ccc2c(c1)C(=O)c1nc3ncccc3c(=O)n1-2	5.42% (active)

SMILES	growth
N#CC1c2ccccc2C=CN1C(=O)N(c1ccccc1)c1ccccc1 (centres undefined)	3.82% (active)
Nc1ccc2c(c1)C(=O)c1cc(Cl)c(Cl)cc1-2	82.8% (inactive)
COc1ccc2c(c1)C(=Nc1cc(OC)c(OC)c(OC)c1)C(=O)N2	81.1% (inactive)
CN(C)CCCN=c1cc2c(=O)n(CCCN(C)C)c(=O)c3c(NCCCN(C)C)cc4c(O)n(CCCN(C)C)c(=O)c1c4c3-2	10.8% (inactive)
COc1ccc(-c2cnc(SCC(=O)Nc3ccc(-c4nc5ccccc5s4)cc3)n2-c2ccc(OC)cc2)cc1	94.2% (inactive)
O=c1[nH]cc(Nc2cc(Cl)c3nonc3c2[N+](=O)[O-])c(=O)[nH]1	106% (inactive)
CCOC(=O)Nc1cc(-c2ccc(C)c(NS(C)(=O)=O)c2)nn2c(C)nnc12	24.5% (inactive)
NS(=O)(=O)c1cc2c(cc1Cl)NC=NS2(=O)=O	97.6% (inactive)
COc1ccc2ncccc2c1Cc1c(OC)ccc2ncccc12	70.7% (inactive)
c1ccc(-c2n(Cc3ccc4ccccc4c3)cc[n+]2Cc2ccc3ccccc3c2)cc1	6.85% (active)
Nc1nc(Nc2ccccc2SSc2ccccc2Nc2nc(N)nc(-c3cccc(Cl)c3)n2)nc(-c2cccc(Cl)c2)n1	68.1% (inactive)
CC1CN(CC(O)c2ccc(Br)cc2)CCO1 (centres undefined)	102% (inactive)
CC[C@@H](C)/C=C(C)/C=C/C(=O)c1c(O)c(-c2ccc(O)cc2)cn(OC2CC(=O)CCC(C)OC(=O)CC2O)c1=O (some centres undefined)	2.11% (active)
CCCCc1n(Cc2ccc3ccccc3c2)cc[n+]1Cc1ccc2ccccc2c1	6.82% (active)
COc1cc(/C=C2\SC(N3CCCCC3)=NC2=O)ccc1OCCCCCCOc1ccc(/C=C2\SC(N3CCCCC3)=NC2=O)cc1OC	1.05% (active)
CCCCCCCCN(CCO)CCCCCCCC	99.4% (inactive)

test system: MOLT-4 leukemia; test: as above; details: 10 µM unless noted

SMILES	growth
COc1cc(-c2nnc(-c3nc(-c4cc(OC)c(OC)c(OC)c4)n4ccccc34)o2)ccc1N	64.6% (inactive)
O=C(Nc1ccc2c(c1)C(=O)c1ccccc1-2)c1ccccc1	97.7% (inactive)
COc1ccc(CNC(=O)c2c(C)n([O-])c3ccc(OC)cc3[n+]2=O)cc1	103% (inactive)
N#CC(C#N)C(C#N)C#N	96.4% (inactive)
CC[N+](CCCCCCCCCC[N+](CC)(c1ccccn1)c1ccccn1)(c1ccccn1)c1ccccn1	-8.33% (active)
CCCCCCCSc1ncnc2[nH]ncc12	75.4% (inactive)
CC(C)N(Cc1ccccc1)c1c(S)ssc1=S	0.0865% (active)
O=C(NCCNC(=O)Oc1cccc2ccccc12)Oc1cccc2ccccc12	80.6% (inactive)
Cc1[nH]c(=O)[nH]c(=O)c1CCSSCCc1c(C)[nH]c(=O)[nH]c1=O	100% (inactive)
COc1cnc2c(c1)C(=O)c1c-2n(CCCN2CCCC2)c(=O)c2cc(F)ccc12	-19.5% (active)
O=C1/C(=C/c2ccc(F)cc2)Cc2ccccc21	98.3% (inactive)
CC[n+]1c(/C=C/c2ccc(N3CCCC3)cc2)cccc1/C=C/c1ccc(N2CCCC2)cc1	10.3% (inactive)
ICCC(c1ccccc1)(c1ccccc1)c1ccccc1	39.4% (inactive)
O=C(CSc1nnc(-c2cc(-c3ccccc3)nc3ccccc23)o1)c1ccc(Br)cc1	104% (inactive)
O=c1[nH]c(SCc2ccccc2)nc2nc(Nc3ccc(NC(=S)Nc4ccccc4)cc3)nc(-c3ccc(O)cc3O)c12	93% (inactive)
Cc1cc(Cl)ccc1Nc1nc(C(F)(F)F)ccc1C(=O)N/N=C/c1ccc(Cl)cc1	-20.1% (active)
Cc1sc2nc3c4ccccc4c(NCCCN(C)C)nn3c(=O)c2c1C	-44.9% (active)
C[C@H](C(=O)N[C@@H](Cc1ccc(-c2ccccc2)cc1)C(=O)NC1CC(C)(C)NC(C)(C)C1)c1ccc(-c2ccccc2)c(F)c1	-42.4% (active)

SMILES	growth
Cc1csc(C#Cc2cncc(O)c2)n1	105% (inactive)
CN[C@@H]1C(OC2[C@H](O[C@H]3[C@H](O)[C@@H](O)[C@H](N=C(N)N)[C@@H](O)[C@@H]3N=C(N)N)OC(C)[C@]2(O)CO)OC(CO)C(O)C1O (some centres undefined)	92.7% (inactive)
N#CC1c2ccccc2C=CN1C(=O)N(c1ccccc1)c1ccccc1 (centres undefined)	3.19% (active)
Nc1ccc2c(c1)C(=O)c1cc(Cl)c(Cl)cc1-2	77.1% (inactive)
COc1ccc2c(c1)C(=Nc1cc(OC)c(OC)c(OC)c1)C(=O)N2	104% (inactive)
CN(C)CCCN=c1cc2c(=O)n(CCCN(C)C)c(=O)c3c(NCCCN(C)C)cc4c(O)n(CCCN(C)C)c(=O)c1c4c3-2	25.1% (inactive)
COc1ccc(-c2cnc(SCC(=O)Nc3ccc(-c4nc5ccccc5s4)cc3)n2-c2ccc(OC)cc2)cc1	105% (inactive)
O=c1[nH]cc(Nc2cc(Cl)c3nonc3c2[N+](=O)[O-])c(=O)[nH]1	91.1% (inactive)
CCOC(=O)Nc1cc(-c2ccc(C)c(NS(C)(=O)=O)c2)nn2c(C)nnc12	18.9% (inactive)
NS(=O)(=O)c1cc2c(cc1Cl)NC=NS2(=O)=O	103% (inactive)
COc1ccc2ncccc2c1Cc1c(OC)ccc2ncccc12	57.9% (inactive)
c1ccc(-c2n(Cc3ccc4ccccc4c3)cc[n+]2Cc2ccc3ccccc3c2)cc1	-24.9% (active)
Nc1nc(Nc2ccccc2SSc2ccccc2Nc2nc(N)nc(-c3cccc(Cl)c3)n2)nc(-c2cccc(Cl)c2)n1	80.4% (inactive)
CC1CN(CC(O)c2ccc(Br)cc2)CCO1 (centres undefined)	97% (inactive)
CC[C@@H](C)/C=C(C)/C=C/C(=O)c1c(O)c(-c2ccc(O)cc2)cn(OC2CC(=O)CCC(C)OC(=O)CC2O)c1=O (some centres undefined)	6.27% (active)
CCCCc1n(Cc2ccc3ccccc3c2)cc[n+]1Cc1ccc2ccccc2c1	-17.5% (active)
COc1cc(/C=C2\SC(N3CCCCC3)=NC2=O)ccc1OCCCCCCOc1ccc(/C=C2\SC(N3CCCCC3)=NC2=O)cc1OC	7.46% (active)
CCCCCCCCN(CCO)CCCCCCCC	90.7% (inactive)
